Assay outcomes (PubChem)
BAZ2B block: BAZ2B (human) inhibition; 360,000 tested, 4.4% active; AlphaScreen BAZ2B-H3K14Ac peptide displacement; Potency, µM (doses to about 114 µM), without a hit: at the highest dose activity change, negative = inhibition, actives largely listed as inhibitors; Q9UIF8; also: % is scaled to controls: 0 for no effect and ±100 for the full control effect; nearly all actives have a fitted effect of over 60% in size
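Compounds, titrated to a top concentration of 110 uM, were incubated 30 min at room temperature with preformed BAZ2B/acetyl-K14 H3 peptide complex (50 nM each). Proximity signal was measured by AlphaScreen after 20 min with beads.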
L3MBTL1 block: L3MBTL1 (human) inhibition. Q9Y468. AlphaScreen L3MBTL1–H3K9me1 peptide binding. Potency, µM (titrated, usually from 57.1 µM), inactives show at the highest dose activity, negative = inhibition, hits mostly inhibitors. 230,000 tested, 0.66% active. AID 485360; also: % is scaled to controls: 0 for no effect and ±100 for the full control effect; nearly all actives have a fitted effect of over 60% in size
Target sequence (Q9Y468 whole entry, looked up): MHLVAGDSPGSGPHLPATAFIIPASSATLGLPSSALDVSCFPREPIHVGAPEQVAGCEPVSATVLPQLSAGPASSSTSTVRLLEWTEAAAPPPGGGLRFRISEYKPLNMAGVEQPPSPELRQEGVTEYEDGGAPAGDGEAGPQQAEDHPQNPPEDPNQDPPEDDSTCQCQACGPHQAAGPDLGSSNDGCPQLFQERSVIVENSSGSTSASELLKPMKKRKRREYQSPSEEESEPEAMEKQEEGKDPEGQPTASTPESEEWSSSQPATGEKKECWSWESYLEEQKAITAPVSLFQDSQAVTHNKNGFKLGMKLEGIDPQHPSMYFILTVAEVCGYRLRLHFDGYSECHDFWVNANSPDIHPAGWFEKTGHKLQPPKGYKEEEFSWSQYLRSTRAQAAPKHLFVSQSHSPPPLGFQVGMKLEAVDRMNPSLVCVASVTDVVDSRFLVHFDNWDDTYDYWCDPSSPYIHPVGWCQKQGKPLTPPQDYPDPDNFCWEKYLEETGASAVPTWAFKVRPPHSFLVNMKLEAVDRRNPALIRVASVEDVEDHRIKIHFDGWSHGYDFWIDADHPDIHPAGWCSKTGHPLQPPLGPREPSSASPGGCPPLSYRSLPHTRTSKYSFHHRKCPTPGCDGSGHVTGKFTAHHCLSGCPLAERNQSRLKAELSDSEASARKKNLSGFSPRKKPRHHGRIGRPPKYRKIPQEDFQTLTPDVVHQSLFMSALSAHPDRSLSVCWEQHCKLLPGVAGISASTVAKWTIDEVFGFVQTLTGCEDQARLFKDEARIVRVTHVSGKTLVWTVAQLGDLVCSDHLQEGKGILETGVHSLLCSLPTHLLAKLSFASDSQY
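AlphaScreen assay: L3MBTL1 (50 nM final) was preincubated 30 min at room temperature with biotinylated H3(1-15)K9me1 peptide (75 nM final), then 30 min with library compounds; streptavidin donor and nickel chelate acceptor beads (10 ug/mL final) added, 30 min dark.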
HP1b chromo inh: blocks HP1-beta chromodomain binding to methylated histone tails; 390,000 tested, 0.56% active; P83916; AID 540317; Potency, µM (top dose mostly 114 µM), for inactives: top-dose activity change, negative = inhibition, usual class: inhibitors; AlphaScreen HP1-beta / biotin-H3K9me3 peptide binding; also: nearly all actives have a fitted effect of over 70% in size
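AlphaScreen: HP1-beta (50 nM) preformed 30 min with biotin-H3(1-18)K9me3 peptide (50 nM) in PBS pH 7.4, 0.01% Tween-20. Compound added for 30 min at RT, then streptavidin donor/nickel chelate acceptor beads (10 ug/mL) for 30 min.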
G9a block: G9a (human) methyltransferase inhibition; Potency, µM (series often up to 102 µM), without a hit: at the highest dose activity, negative = inhibition, actives largely listed as inhibitors; G9a H3K9 monomethylation, AlphaScreen, 2 h; 350,000 tested, 8.8% active; also: % is scaled to controls: 0 for no effect and ±100 for the full control effect; nearly all actives have a fitted effect of over 75% in size
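Step 1: enzyme (final 20 nM) with compound, 15 min RT. Step 2: substrate peptide 500 nM and SAM 20 uM, 2 h RT. Step 3: anti-H3K9me1 antibody and AlphaScreen beads, 10 min, then plate read.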
JMJD2A Tudor inh: blocks the human JMJD2A Tudor domain; Potency, µM (highest dose often 114 µM), inactives show top-dose activity change, negative = inhibition, most hits filed as inhibitors; 390,000 tested, 4.4% active; AID 504339; AlphaScreen JMJD2A-Tudor / H3K4me3 peptide binding; also: % is scaled to controls: 0 for no effect and ±100 for the full control effect; nearly all actives have a fitted effect of over 50% in size
* hit, by the source's call; ? = inconclusive; . = no result given; ! = not confirmed by another sample; [ ] = another dose, or the depositor's remark. In the library only some 11% were active in any assay of this set; here they are far more common. Calls follow the shape of the dose curve; as a rule, active = well fitted inhibition curve with a large enough effect; inconclusive = small, poorly fitted or top-dose-only effect; inactive = no such curve, though single readings can be large or run the other way. Potency is read from the fitted curve at half-maximal effect.

SMILES | BAZ2B block | L3MBTL1 block | HP1b chromo inh | G9a block | JMJD2A Tudor inh
C=CCn1c(Cc2ccccc2)nnc1SCc1nc2ccccc2c(=O)[nH]1 | 3% | 9% | 55% | 50µM* | -4%
CN(C)c1ccc(NC(=O)Cn2c(SCc3ccc(F)cc3)nc3ccncc32)cc1 | ? | . | 2% | 6.3µM* | ?
O=C(Oc1cccnc1)c1ccc([N+](=O)[O-])cc1 | ? | -4% | 20% | 10µM* | -14%
COCCCn1c(=O)c2ccccc2n(Cc2ccccc2)c1=O | ? | -2% | 41% | 6.3µM* | -5%
Cc1[nH]c2ccccc2c1-c1csc(N)n1 | ? | -11% | 5% | 79µM* | -32%
Cc1ccc(-n2c(CCc3nc4ccccc4[nH]3)n[nH]c2=S)cc1 | -6% | 0% | -2% | ? | 7.9µM*
O=C(O)/C=C/C(=O)NCc1cn(-c2ccccc2)nc1-c1cccc(Br)c1 | 9% | . | 4% | 35µM* | -11%
O=C(NN=C1CCCCCCC1)c1ccc(F)cc1 | -13% | 5%[11.4 µM] | -9% | -8% | ?
COc1ccc(C(=O)NCc2ccc3c(c2)CCN3C(=O)c2ccc(C)cc2)cc1 | 1% | . | 27% | -3%[59 µM] | ?
COc1ccc(Cn2c(SCc3ccc(C(=O)NCc4cccs4)cc3)nc3ccncc32)cc1 | -32% | . | 26% | -5%[59 µM] | -15%
COc1cccc(-c2nn(C)c3sc(C(=O)NCc4ccc(C)o4)cc23)c1 | ? | . | -34% | ? | 50µM*
COc1ccc(NC(=O)CN(c2ccc([N+](=O)[O-])cc2)S(=O)(=O)c2ccccc2)cc1 | 3% | -3% | 2% | ? | -29%
CC(C)CN(CC(C)C)c1nnc(NC(=O)Nc2cccc(C(F)(F)F)c2)s1 | -32% | . | 24% | ? | -16%
CCO[C@H]1OC(C(=O)Nc2ccccc2)=C[C@@H](C)[C@@H]1CCCO | -10% | 1% | 25% | 6%[12.7 µM] | -1%
O=C(O)Cc1cn(-c2ccccc2)nc1-c1ccccc1 | -3% | 1% | 58% | 0% | -1%
CCN(Cc1cc(=O)[nH]c2ccccc12)C(=O)C(C)C | -1% | -3% | -2% | 6% | -7%
CCOC(=O)c1ccc(NC(=O)C2=C(C)C(=O)OC23CCCCCC3)cc1 | -4% | . | 31% | 2%[59 µM] | -18%
CCOc1ccc(CNC(=O)Cc2ccc(NC(=O)N3CCSc4ncccc43)cc2)cc1 | -17% | . | 25% | -6%[59 µM] | -8%
CCc1cc(C(=O)Nc2cc(S(=O)(=O)N(CC)CC)ccc2N2CCOCC2)sc1C | 4% | 0% | 13% | 40µM* | -17%
COCc1c(CCl)cnc(C)c1O | -6% | 4% | 17% | 8% | -18%
Cc1cc(C)n(CCc2nc(-c3ccc(F)cc3)cs2)n1 | -6% | -3% | 22% | -6%[59 µM] | 2%
CCc1nc(N)nc(N)c1-c1ccc(N(C)Cc2ccccc2)c([N+](=O)[O-])c1 | . | . | -37% | . | 45µM*
C=CCn1c(SCC#N)nc2cc(Cl)ccc2c1=O | . | . | 28%[57 µM] | . | 5%[57.1 µM]
CCN(c1ccccc1)c1nnc(NC(=O)Nc2ccccc2F)s1 | -7% | . | 23% | -27%[59 µM] | -9%
O=c1nc2n(-c3ccccc3F)c3ccccc3cc-2c(=O)[nH]1 | -14% | . | 26% | -21%[59 µM] | -6%
SMILES | BAZ2B block | L3MBTL1 block | HP1b chromo inh | G9a block | JMJD2A Tudor inh
CC(OC(=O)c1cc(=O)[nH]c2ccccc12)C(=O)Nc1ccccc1F (configuration not stated) | 8% | 4% | 36% | 32µM* | 3%
COc1cccc(CN2CCN(Cc3cc(OC)c(OC)cc3OC)CC2)c1 | 20µM* | . | 18µM* | 45µM* | 1.6µM*
Cc1ccc(-c2csc(NC(=O)CSc3nc(C)cc(=O)[nH]3)n2)cc1 | ? | . | 11% | 45µM* | ?
O=C(NCc1ccccc1)Nc1ncnc2c1C(c1ccccc1)c1c(ccc3ccccc13)O2 (configuration not stated) | . | . | . | . | -27%
CC1=C(c2ccc(C)cc2)S(=O)(=O)NC1=NCCCN1CCN(c2ccc(F)cc2)CC1 | -15% | . | 50% | ? | -8%
Cc1c(C(=O)N2CCN(C(=O)c3ccco3)CC2)sc2nc(-c3ccc(F)cc3)cn12 | -21% | -1% | 31% | 40µM* | -22%
COCCn1c(=S)[nH]c2sc3c(c2c1=O)CCC(C)C3 (configuration not stated) | -5% | . | 15% | 20µM* | -22%
CCOC(=O)CN(C)C(=O)C1CC(CO[Si](C)(C)C(C)(C)C)=CN1C(=O)OC(C)(C)C (configuration not stated) | . | . | 18% | . | -26%
CC1CC(C)CN(c2oc(Cc3ccccc3)nc2C#N)C1 (configuration not stated) | 14µM* | ? | ? | 11µM* | ?
Cn1c(C(=O)NCCN2CCN(c3ccccc3F)CC2)cc2c(=O)n(C)c3ccccc3c21 | 0% | 0% | -6% | 45µM* | -25%
O=C(COC(=O)c1ccccc1Br)NCC1CCCCC1 | . | 4% | 23% | . | 14%
Cc1ccc(OCCCC(=O)Nc2sc3c(c2C(N)=O)CCCC3)cc1 | -4% | . | -4% | ? | -24%
COc1ccc(-c2cn3c(C)c(C(=O)Nc4ccncc4)sc3n2)cc1 | -33% | . | 45% | 13µM* | -17%
CCOc1cc(-c2nnc(NC(=O)c3ccco3)o2)cc(OCC)c1OCC | 10% | 8% | 16% | 37%[59 µM] | -24%
O=C1CC(=O)N(c2cccc(F)c2)N1 | -38% | 0% | 18% | 56µM* | -11%
O=C(Oc1c(CN2CCOCC2)cc(Cl)c2cccnc12)c1ccc(F)cc1 | 20µM* | ? | -2% | 7%[59 µM] | 22µM*
CC(C)CCn1nnnc1C(c1ccc(N(C)C)cc1)N1CCN(C(=O)c2ccco2)CC1 (configuration not stated) | ? | -8% | -20% | 50µM* | ?
COc1cc(/C=C2/C(=O)NN(c3cccc(C)c3)C2=O)ccc1OC(=O)c1ccco1 | ? | -11% | -7% | ? | -23%
FC(F)(F)C(F)(F)C(F)(F)C(F)(F)C(F)(F)F | . | . | . | 1%[12.7 µM] | .
COc1ccc(S(=O)(=O)Nc2ccc(-c3ccc4nncn4n3)cc2)c(OC)c1 | 4% | -5% | ? | 10µM* | -15%
CSc1cccc(NC(=O)/C=C/c2ccco2)c1 | ? | . | -17% | 28µM* | -30%
CCc1cccc(C)c1NC(=O)c1cnn(-c2ccc(OC)cc2)c1C1CCN(C(=O)OC(C)(C)C)CC1 | 5%[57.1 µM] | . | 31% | -27%[59 µM] | -17%
